Our source for the outcome values is PubChem BioAssay (EPA / NIEHS).

The structures appear in SMILES notation. Inconclusive results are not listed. Active and inactive are the calls of the source. How the source made its calls: active means hit-call score of the fitted dose curve at least 0.9, where 1 is the maximum; inconclusive means response in the unintended direction; inactive means score below 0.9.

Estrogen receptor (Homo sapiens), sequence (P03372 whole entry, looked up, the tested form may be a part): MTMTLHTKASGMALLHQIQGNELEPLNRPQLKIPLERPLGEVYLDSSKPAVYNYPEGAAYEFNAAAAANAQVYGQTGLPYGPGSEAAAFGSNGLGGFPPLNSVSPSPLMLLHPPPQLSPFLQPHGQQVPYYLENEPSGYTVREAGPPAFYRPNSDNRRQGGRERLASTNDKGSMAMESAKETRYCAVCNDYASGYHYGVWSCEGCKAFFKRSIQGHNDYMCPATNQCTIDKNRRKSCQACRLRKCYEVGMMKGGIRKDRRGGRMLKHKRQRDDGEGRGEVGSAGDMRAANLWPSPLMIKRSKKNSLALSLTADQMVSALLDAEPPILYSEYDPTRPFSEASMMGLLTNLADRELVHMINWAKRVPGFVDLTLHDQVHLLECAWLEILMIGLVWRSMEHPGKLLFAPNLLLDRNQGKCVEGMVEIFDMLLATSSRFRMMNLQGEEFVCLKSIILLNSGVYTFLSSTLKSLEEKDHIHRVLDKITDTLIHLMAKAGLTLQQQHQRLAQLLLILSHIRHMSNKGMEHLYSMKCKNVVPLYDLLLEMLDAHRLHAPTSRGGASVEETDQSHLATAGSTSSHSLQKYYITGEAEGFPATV

The experiment deals with Estrogen receptor (Homo sapiens) (UniProt P03372). Description: OT_ER_ERaERa_0480: Odyssey Thera (OT) 8-hour HEK293T Protein-Complementation Assay for Estrogen Receptor-alpha/-alpha Homodimer (AID 2283351).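 Further: rise in fluorescence from reassembled reporter fragments on ERα LBD homodimer in nucleus or whole cell.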 The protocol:
OT_ER_ERaERa_0480 is a cell-based assay that uses HEK293T, a human kidney cell line, with measurements taken at 8 hours after chemical dosing in a 384-well plate.OT_ER_ERaERa_0480 is one of one assay component(s) measured or calculated from the OT_ER_ERaERa_0480 assay. It is designed to make measurements of protein fragment complementation, a form of binding reporter, as detected with fluorescence intensity signals by Protein-fragment Complementation technology.Data from the assay component OT_ER_ERaERa_0480 was analyzed into 1 assay endpoint. This assay endpoint, OT_ER_ERaERa_0480, was analyzed in the positive analysis fitting direction relative to DMSO as the negative control and baseline of activity. Using a type of binding reporter, measures of receptor for gain-of-signal activity can be used to understand the binding at the pathway-level as they relate to the gene ESR1. Furthermore, this assay endpoint can be referred to as a primary readout, because the performed assay has only produced 1 assay endpoint. To generalize the intended target to other relatable targets, this assay endpoint is annotated to the nuclear receptor intended target family, where the subfamily is steroidal.
Protein-fragment complementation assay, or PCA, is a method for the identification and quantification of protein-protein interactions. In the PCA, the proteins of interest ("bait" and "prey") are each covalently linked to fragments of a third protein (e.g. DHFR, which acts as a "reporter"). Interaction between the bait and the prey proteins brings the fragments of the reporter protein in close proximity to allow them to form a functional reporter protein whose activity can be measured. The OT ER alpha / ER alpha assay is a homodimer PCA of the ligand binding domain (amino acids 310-547) of human ER alpha stably expressed in HEK293T cells. […] Fluorescent signal in the basal state of the assay is very low and is primarily punctuate and cytoplasmic. Modulation of this assay is quantified as an increase in mean fluorescence intensity in the nucleus (for agonists) or in the nucleus and cytoplasm (antagonists) relative to vehicle controls, and can be quantified on a high content imaging device or a laser scanning cytometer. The latter instrument is favored for this assay because of the rapid mode of data acquisition, the ability to acquire data from the entire cell population in a well (as opposed to a fraction of the well on the high content devices) and the larger dynamic range typically achieved with this instrument. To assess sensitivity of the ER alpha/ER alpha LBD assay to ligand, cells were treated with the ER agonist 17 beta-estradiol (E2) in 10-point concentration- response format for 8 hours and monitored response on a laser scanning plate cytometer (Acumen eX3; TTP Lab Tech).
Consider `OC[C@@H](O)[C@H](O)[C@@H](O)[C@@H](O)CO`, for which the call was inactive.
Take `CC(=O)N(C)C`: the result was inactive.
For the compound `O=C(O)c1ccccc1O`, the result was inactive.
The result for `C1=COCCC1` reads “inactive”.
With `c1ccc(OCCOc2ccccc2)cc1` the entry was “inactive”; with `NC(=O)c1cccnc1`, “inactive”; with `CC(=O)OC(C)(C)C1CC=C(C)CC1` (stereo not given), “inactive”.
`NC(N)=S`: the outcome was inactive.
With `CC(=O)CC(=O)N(C)C` the entry was “inactive”.
With `CCCCCC1CCC(=O)O1` (stereo not given), the compound was classed as inactive.
`O=C(O)CS`: the compound was called inactive.
Take `Cc1cccc(O)c1`: the outcome was inactive.
With `CCCC[N+](C)(CCCC)CCCC` the entry was “inactive”; with `COC(=O)c1cccc(C(=O)OC)c1`, “inactive”.
The result for `COc1cc(OC)c2ccc(=O)oc2c1` reads “inactive”.
Regarding `CC1=CCC(C(C)C)=CC1`, the result was inactive.
Turning to `COC(=O)C(C)Oc1ccc(Oc2ncc(C(F)(F)F)cc2Cl)cc1` (stereo not given), the call was inactive.
Consider `c1ccc(Cc2ccccc2)cc1`, for which the call was inactive.
The result for `COc1ccc2[nH]cc(CCNC(C)=O)c2c1` reads “inactive”; that for `CCCCCCCCCCCCOCCOS(=O)(=O)O`, “inactive”; that for `c1coc(CNc2ncnc3nc[nH]c23)c1`, “inactive”.
As for `COc1ccccc1O`, the outcome was inactive.
For `CC(=O)c1ccc(O)cc1`, the compound was classed as inactive.
Consider `CNC(=C[N+](=O)[O-])NCCSCc1ccc(CN(C)C)o1`, for which the outcome was inactive.
For `CCc1cccc(O)c1`, the call was inactive.
Regarding `CCCCCC1C(=O)CCC1CC(=O)OC` (stereo not given), the outcome was inactive.
On to `CCCCCCCCOS(=O)(=O)O`, for which the result was inactive.
Take `CC1COC(=O)O1` (stereo not given): the outcome was inactive.
Consider `CCCCCCCCCOS(=O)(=O)O`, for which the compound was called inactive.
With `CN(C)C(=O)Nc1ccccc1`, the compound was called inactive.
Take `CCCCCCCCCCCCS`: the outcome was inactive.
With `CCC(C)(CCCC(C)C)OC(C)=O` (stereo not given), the compound was called inactive.
Regarding `CCCCOCCOCCO`, the compound was called inactive.
As to `CC(C)C(=O)c1ccccc1`, the outcome was inactive.
With `CC(C)(C)c1ccc(S)cc1` the entry was “inactive”; with `CC(=O)OC/C=C(C)/C=C/C=C(C)/C=C/C1=C(C)CCCC1(C)C`, “inactive”; with `C1CCCNCC1`, “inactive”.
On to `CC(=O)Nc1cc(S(=O)(=O)O)cc2cc(S(=O)(=O)O)c(N=Nc3ccccc3)c(O)c12`, for which the compound was called inactive.
Regarding `O=C(O)C1=NN(c2ccc(S(=O)(=O)O)cc2)C(=O)C1`, the call was inactive.
On to `CC(C)(CO)CO`, for which the call was inactive.
